Experimental findings from PubChem BioAssay (NCATS) are described below.

Records with an inconclusive call do not appear. A number with no mark means an inactive call. The source made the active and inactive calls. Calls follow the shape of the dose curve; as a rule, active = well fitted cell-killing curve with a large enough effect; inconclusive = small, poorly fitted or top-dose-only effect, or effect the other way; inactive = no such curve, though single readings can be large or run the other way.

Assay [1] is described as follows: Quantitative High-Throughput drug screen in 47 multiple myeloma cell lines against the NCATS MIPE library collection: SKMM1_PLB cell viability assay (AID 1919863). Also: nearly all actives have a fitted effect of over 35% in size. Conditions: SKMM1 myeloma viability, CellTiter-Glo ATP, 48 h; viability: active compounds read low. The procedure, abridged:
(§1)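 500 cells/well; MIPE 4.0 drugs pin-transferred; 48 h, 37C, 5% CO2. CellTiter-Glo, 5 min RT, luminescence. Controls: DMSO 100%, media 0%.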

Assay [2] in a line: Quantitative High-Throughput drug screen in 47 multiple myeloma cell lines against the NCATS MIPE library collection: U266_ATCC cell viability assay (AID 1919864). Also: nearly all actives have a fitted effect of over 35% in size. The method, boiled down: as §1
Assay [3] can be described thus: Quantitative High-Throughput drug screen in 47 multiple myeloma cell lines against the NCATS MIPE library collection: XG6_PLB cell viability assay (AID 1919865). Also: nearly all actives have a fitted effect of over 40% in size. The method, boiled down: as §1
Assay [4] is described as follows: Quantitative High-Throughput drug screen in 47 multiple myeloma cell lines against the NCATS MIPE library collection: PCM6_Riken cell viability assay (AID 1919870). Also: nearly all actives have a fitted effect of over 30% in size. The method, boiled down:
as §1

Assay [5] can be described thus: Quantitative High-Throughput drug screen in 47 multiple myeloma cell lines against the NCATS MIPE library collection: OPM2_DSMZ cell viability assay (AID 1919872). Also: nearly all actives have a fitted effect of over 30% in size. The method, boiled down: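 Luminescent ATP measurement with CellTiter-Glo gives viability, scaled between DMSO-only wells (100%) and media-only wells (0%). Cells, 500 per well, faced library compounds for 48 hours at 37C.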

Assay [6] in a line: Quantitative High-Throughput drug screen in 47 multiple myeloma cell lines against the NCATS MIPE library collection: XG1_PLB cell viability assay (AID 1919866). Also: nearly all actives have a fitted effect of over 35% in size. The method, boiled down: as §1
A short description of assay [7]: Quantitative High-Throughput drug screen in 47 multiple myeloma cell lines against the NCATS MIPE library collection: VP6_DJ cell viability assay (AID 1919867). Also: nearly all actives have a fitted effect of over 40% in size. The procedure, abridged: as §1
Assay [8] can be described thus: Quantitative High-Throughput drug screen in 47 multiple myeloma cell lines against the NCATS MIPE library collection: UTMC2_PLB cell viability assay (AID 1919868). Also: nearly all actives have a fitted effect of over 55% in size. Conditions: CellTiter-Glo ATP luminescence, 48 h; viability (% of DMSO control): at 45.8 µM (top of the series). The method, boiled down: as §1
Assay [9] in a line: Quantitative High-Throughput drug screen in 47 multiple myeloma cell lines against the NCATS MIPE library collection: PE2_PLB cell viability assay (AID 1919869). Also: nearly all actives have a fitted effect of over 35% in size. The method, boiled down: as §1
Assay [10] in a line: Quantitative High-Throughput drug screen in 47 multiple myeloma cell lines against the NCATS MIPE library collection: RPMI8226_ATCC cell viability assay (AID 1919871). Also: nearly all actives have a fitted effect of over 30% in size. The procedure, abridged:
as §1
Potency is read from the fitted curve at half-maximal effect.

Turning to `COc1cc(CNC(=O)CCCCC=CC(C)C)ccc1O`, the viability in [1] was 120%. For the same compound, the Potency result in assay [2], in assay [4] and in assay [5] was “inactive” throughout. Further, the Potency in assay [3] was 13.2 µM (active).

Turning to `CNc1nc(Nc2ccc(C(=O)N3CCOCC3)cc2OC)ncc1Cl`, in assay [1], the viability is 112%. Besides, the Potency result in [2] and in assay [5] was “inactive” throughout. The Potency in assay [6] and in assay [4] was 16.6 µM (active) throughout.

Consider `CSc1cccc(Nc2ncc3cc(-c4c(Cl)cccc4Cl)c(=O)n(C)c3n2)c1`, for which the Potency in [1] is 1.87 µM (active); in assay [3], 0.118 µM (active); in [7], 0.118 µM (active); in assay [8], 0.0166 µM (active); in [4], 0.187 µM (active); in assay [5] it was 1.32 µM (active).

On to `COc1c(C)c2c(c(O)c1CC=C(C)CCC(=O)OCCN1CCOCC1)C(=O)OC2`, for which the results for the Potency in assay [1], in assay [2] and in [5] were 4.18 µM (active), 8.33 µM (active) and 13.2 µM (active), respectively.

For the compound `CN1CC(=O)NC1=NC(=O)Nc1cccc(Cl)c1`, the Potency in assay [1] was 18.7 µM (active); in assay [3], 23.5 µM (active); in [6], 29.6 µM (active); in assay [9], 20.9 µM (active); in [4] it was 23.5 µM (active); in assay [10], 14.8 µM (active). Further, in assay [5], the Potency result is “inactive”.

With `Fc1ccc(C(c2ccc(F)cc2)N2CCN(CC=Cc3ccccc3)CC2)cc1`, the viability in [1] is 107%. Moreover, the Potency in assay [3] is 7.43 µM (active); in [6], 9.35 µM (active); in assay [7] it was 8.33 µM (active); in [4], 5.9 µM (active); in assay [10] it was 16.6 µM (active). Besides, the Potency result in [8] and in assay [5] was “inactive” throughout.

As for `N=C1SC(=Cc2ccc(-c3ccc4c(c3)C(=O)NC4=O)o2)C(=O)N1c1ccc(Br)cc1`, the Potency in assay [1] was 3.32 µM (active); in assay [3] it was 1.66 µM (active); in assay [6], 2.35 µM (active); in assay [9] it was 2.09 µM (active); in assay [10], 3.32 µM (active).

On to `C[C@]12C=CC(=O)C=C1CC[C@@H]1[C@@H]2[C@@H](O)C[C@@]2(C)[C@@H]1CC[C@]2(O)C(=O)CO`, for which the Potency in assay [1] was 1.48 µM (active); in [10], 0.187 µM (active). The Potency result in [3], in [6], in assay [4] and in assay [5] was “inactive” in each case.

For `Cc1ccccc1-n1c(Cn2nc(-c3cccc(O)c3)c3c(N)ncnc32)nc2cccc(C)c2c1=O`, the Potency was 8.33 µM (active) in assay [1]; 0.935 µM (active) in assay [3]; 1.05 µM (active) in assay [7]; 4.18 µM (active) in assay [8]; 2.35 µM (active) in [9]; 5.9 µM (active) in assay [4]. In addition, the Potency was 13.2 µM (active) in [10] and 8.33 µM (active) in assay [5].

In the case of `CCCCCCCCCCCCCC(=O)N[C@H](CO)[C@H](O)c1ccc([N+](=O)[O-])cc1`, the Potency is 7.43 µM (active) in [1]; 23.5 µM (active) in assay [3]; 20.9 µM (active) in assay [6]; 26.4 µM (active) in [7]; 18.7 µM (active) in assay [8]; 20.9 µM (active) in [4]. The Potency result in assay [5] was “inactive”.

Turning to `Cc1ccc(S(=O)(=O)OCC(=O)Nc2ccc(C(=O)O)c(O)c2)cc1`, in assay [1], the viability is 102%. The Potency was 3.72 µM (active) in assay [3]; 16.6 µM (active) in assay [7]; 9.35 µM (active) in assay [8]; 20.9 µM (active) in assay [9]; 20.9 µM (active) in assay [4]. Moreover, the Potency result in assay [10] and in [5] was “inactive” throughout.

On to `Cc1ccc(C(=O)N(CCCN)[C@@H](c2nc3cc(Cl)ccc3c(=O)n2Cc2ccccc2)C(C)C)cc1`, for which the Potency was 23.5 µM (active) in assay [1], 26.4 µM (active) in [2] and 5.26 µM (active) in assay [4]. Besides, the Potency result in assay [5] was “inactive”.

On to `CCC(=C(c1ccc(O)cc1)c1ccc(OCCNC)cc1)c1ccccc1`, for which the Potency was 20.9 µM (active) in assay [1]; 6.62 µM (active) in [3]; 11.8 µM (active) in assay [6]; 13.2 µM (active) in assay [7]; 9.35 µM (active) in assay [8]; 23.5 µM (active) in assay [4].

For `CC1(C)CC(=O)c2c(C(F)(F)F)nn(-c3ccc(C(N)=O)c(NC4CCC(O)CC4)c3)c2C1` (configuration not stated), the Potency in [1] is 0.187 µM (active); in assay [2], 0.0935 µM (active); in assay [5], 0.166 µM (active).

On to `CCCCc1ccc(NS(=O)(=O)c2ccc(C)c(C(=O)N3CCN(c4cccc(C)c4C)CC3)c2)cc1`, for which the Potency in [1] is 20.9 µM (active); in assay [2], 13.2 µM (active); in assay [10], 20.9 µM (active).

For `C=CC(=O)Nc1cccc(Sc2nc(Nc3ccc(N4CCN(C)CC4)cc3)ncc2Cl)c1`, the Potency in assay [1] was 37.2 µM (active); in assay [3], 0.526 µM (active); in assay [6], 1.05 µM (active).

On to `COc1cc2ncnc(Nc3cc(Br)c(O)c(Br)c3)c2cc1OC`, for which the Potency in [1] is 0.0469 µM (active); in [3] it was 0.0047 µM (active); in [6] it was 0.0074 µM (active); in [8] it was 0.526 µM (active); in assay [9], 0.0833 µM (active); in [4], 0.0332 µM (active). Also, the Potency in assay [10] is 8.33 µM (active).

`CCNC(=O)Nc1ccc(Oc2ncnc(N)c2C=NOC)cc1Cl`: the Potency in [1] was 11.8 µM (active); in assay [3] it was 4.18 µM (active); in [6], 2.96 µM (active); in [10] it was 18.7 µM (active).

For `COc1cc(Nc2nc3ccccc3nc2NS(=O)(=O)c2ccc(NC(=O)c3ccc(C)c(OC)c3)cc2)cc(OC)c1`, the Potency is 10.5 µM (active) in [1]; 13.2 µM (active) in [3]; 13.2 µM (active) in assay [6]; 5.9 µM (active) in assay [7]; 2.35 µM (active) in assay [4].

For `CC(C)n1c(C=C[C@H](O)C[C@H](O)CC(=O)O)c(-c2ccc(F)cc2)c2ccccc21`, the Potency in assay [1] was 16.6 µM (active); in [3], 16.6 µM (active); in assay [6] it was 4.69 µM (active); in assay [7] it was 16.6 µM (active); in assay [9], 14.8 µM (active); in assay [10], 18.7 µM (active).

With `CNC(=O)c1cc(COc2nnc(Nc3ccc(Cl)cc3)c3ccoc23)ccn1`, the values for the Potency in assay [1] and in assay [10] were 23.5 µM (active) and 20.9 µM (active), respectively. Moreover, the Potency entry in [2] is “inactive”.

As for `Oc1cc(O)cc(C=Cc2ccc(O)c(O)c2)c1`, the Potency was 23.5 µM (active) in [1]; 5.26 µM (active) in assay [3]; 8.33 µM (active) in [6]; 10.5 µM (active) in assay [7]; 10.5 µM (active) in assay [4].
